# Sampled rows, rich in hits. Any-hit rate of the full collection: about 13%.
# USP28 block: inhibitors of human USP28 deubiquitinase. Q96RU2. purified USP28, Ub-rhodamine cleavage fluorescence, 30 min. inhibition, % at 25 µM. 3% of 47,000 active
# USP30 block: inhibitors of human USP30 deubiquitinase; 5.3% of 47,000 active; inhibition, % at 25 µM; purified USP30, Ub-rhodamine cleavage fluorescence; Q70CQ3; AID 1645860
# Target sequence (Q70CQ3 whole entry, looked up): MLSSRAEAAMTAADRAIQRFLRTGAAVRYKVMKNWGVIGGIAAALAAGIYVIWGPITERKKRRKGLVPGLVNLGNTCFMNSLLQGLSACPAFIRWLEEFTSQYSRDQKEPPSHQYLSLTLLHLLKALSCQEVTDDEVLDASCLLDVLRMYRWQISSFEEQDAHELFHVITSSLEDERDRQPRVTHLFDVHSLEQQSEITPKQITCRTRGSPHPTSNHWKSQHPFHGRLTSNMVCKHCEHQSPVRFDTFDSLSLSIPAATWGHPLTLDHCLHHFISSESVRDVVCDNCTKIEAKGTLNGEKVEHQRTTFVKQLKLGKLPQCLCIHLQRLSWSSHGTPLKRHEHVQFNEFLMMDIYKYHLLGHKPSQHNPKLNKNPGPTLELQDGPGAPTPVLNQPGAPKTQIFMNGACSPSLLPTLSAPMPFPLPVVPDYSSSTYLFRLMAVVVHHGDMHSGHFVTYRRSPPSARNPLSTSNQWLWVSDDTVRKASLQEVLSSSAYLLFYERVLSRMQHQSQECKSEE
# USP17 block: blocks human USP17 ubiquitin-rhodamine cleavage | A8MUK1 | purified USP17, Ub-rhodamine cleavage fluorescence, 3 h | inhibition, % at 50 µM | 6.5% of 47,000 active
# USP8 inh: inhibitors of human USP8 deubiquitinase | 4.2% of 47,000 active | inhibition, % at 20 µM | P40818 | purified USP8, Ub-rhodamine cleavage fluorescence, 30 min
# Hits are given with their value; 0 = inactive; - = not tested or not shown. Rule as the data show it: active = inhibition above about 30%; inactive = the rest.
SMILES,USP28 block,USP30 block,USP17 block,USP8 inh
O=C(Nc1ccccc1)c1c(O)c2cnn(Cc3ccccc3)c2[nH]c1=O,0,0,0,57
O=C(Cn1c(=O)[nH]c2c(-c3ccccc3)c[nH]c2c1=O)NCc1ccc(Cl)cc1,0,0,0,32
Cc1cc(N2CCC(C3CCCCCN3C(=O)c3ccccc3)CC2)n2ncnc2n1 (configuration not stated),0,0,0,0
COc1ccc(CCNC(=O)c2ccc(N3C(=O)N4CCc5c([nH]c6ccccc56)[C@@]4(C)C3=O)cc2)cc1OC,0,0,0,0
Cc1nn(-c2ccc([N+](=O)[O-])cc2)c(C)c1-c1nc2ccccc2[nH]1,37,63,0,0
COCCn1cnc2c(-c3ccccc3)cn(CC(=O)Nc3ccc4c(c3)OCO4)c2c1=O,0,0,40,0
Cn1cc(-c2nc(C(=O)Nc3cccc(F)c3)cs2)c2cccnc21,0,0,0,0
CCn1nccc1C1CCCN1S(=O)(=O)c1ccc2c(c1)OCCO2 (configuration not stated),0,0,0,0
COc1ccc(CN2C(=O)c3nc4ccccc4n3CC2(C)C(=O)NC2CCCCC2)cc1 (configuration not stated),0,0,0,0
O=C(Nc1nc2cc3c(cc2s1)OCCO3)C1CCCCC1,0,0,0,0
CSc1nc2ncn(CC(=O)Nc3cc(C)cc(C)c3)c(=O)c2s1,0,0,0,0
CCN[C@H]1C[C@@H](c2ccccc2)OC2(CCN(Cc3cnc(CC)nc3)CC2)C1,0,0,0,0
CCc1ccccc1N1CC(c2nnc(NC(C)=O)s2)CC1=O (configuration not stated),0,0,0,0
COc1cccc(-c2cc(C(=O)N3CC(c4nc5ccccc5[nH]4)C3)[nH]n2)c1,33,0,0,0
COc1ccc(Cl)cc1NC(=O)CC(NCCc1ccccc1)C(=O)O (configuration not stated),0,0,0,0
CCc1ccccc1NC(=O)N1CCC(c2cc3n(n2)CCCNC3=O)CC1,0,0,0,0
Cc1nnc(-c2cn(CC(=O)N3CCc4ccccc43)c3ccccc23)o1,0,0,0,0
Cc1cccc(-n2cc(-c3ccccc3)c3c(NCc4ccccn4)ncnc32)c1,0,0,0,0
CNc1nc2c(c(=O)n1C)CN(S(=O)(=O)c1ccc(OC)cc1)CC2,0,0,0,0
CCc1ccc(C(CC(=O)Nc2ccc3c(c2)OCO3)NC(=O)C(F)(F)F)cc1 (configuration not stated),0,0,0,36.6
Cc1noc(-c2cc(=O)n(CC(=O)Nc3ccc(F)cc3F)c3ccccc23)n1,0,0,0,0
CCCc1nc2sc3c(NCCc4ccc(OC)c(OC)c4)ncnc3c2c2c1CCC2,67.1,0,0,0
CCC1(c2ccccc2)NC(=O)N(CC(=O)N(c2ccccc2)C(C)C)C1=O (configuration not stated),0,37,0,0
NCCNC(=O)N1CCC2(CC1)OC(=O)N(Cc1ccccc1)c1ccccc12,34,0,0,0
COc1ccccc1C(=O)N1CCC(S(=O)(=O)c2ccc(-c3ccco3)cc2)CC1,0,0,56,53
SMILES,USP28 block,USP30 block,USP17 block,USP8 inh
O=C(NC(Cc1ccccc1)c1nc2ccccc2[nH]1)c1ccccc1-c1ccccc1 (configuration not stated),0,0,40,54
COc1ccccc1C(=O)N(Cc1ccccc1)C(C)(C)c1ccccc1,0,36,0,0
CN1C(=O)c2ccccc2OCCCCC[C@H]2NCCC[C@H]21,0,0,0,0
O=C(CSc1nc(-c2ccccc2)c2ccccc2n1)NCc1ccc2c(c1)OCO2,0,0,0,55
COCCN1C(=O)Cc2ccccc2C1C(=O)NCc1cccc(C)c1 (configuration not stated),0,0,0,0
CCCCCCCCCCCCCCCc1cc(O)cc(O)c1C(=O)O,52.8,55.5,88.6,0
Cn1c(CN2CCOCC2)nnc1SCc1ccc(Cl)cc1,0,31.7,0,0
Cc1cccnc1Nc1cccc(C2CCCN2S(=O)(=O)N(C)C)n1 (configuration not stated),0,0,0,0
Cc1ccc2c(c1)c(=O)c(C(=O)c1ccccc1)cn2CC(=O)Nc1ccc(C)c(Cl)c1,0,0,0,59
Cc1cc(SCc2ncon2)c(C)cc1Cl,69,0,-,0
CCOc1ccc(NC(=O)COc2ccc(C(=O)Nc3cc(F)ccc3C)cc2OC)cc1,0,0,0,0
Cc1cc(=O)n(CC(=O)Nc2ccccc2C)c(Nc2ccc(F)cc2)n1,0,73,0,0
CC(C)CC1Nc2ccc(C(=O)N3CCN(c4ccccn4)CC3)cc2NC1=O (configuration not stated),0,0,0,53

# High-throughput results deposited in PubChem BioAssay by Buhrlage Lab, Dana-Farber Cancer Institute and Novartis Institutes for BioMedical Research (Cambridge, Mass).
